Entries with a potency or affinity are not part of this list. Activity calls are given as the source filed them. Unless noted, the rule behind the calls is not given here.

For one assay, the target named is Calcium-dependent protein kinase 1 (Plasmodium falciparum (isolate 3D7)) (UniProt P62344). In words: PfCDPK1 kinase inhibitors, biochemical, TCAMS library (AID 1159585; cut-off not given, nearly all actives have IC50 up to about 0.98 µM;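 note: inhibitors leave more ATP so luminescence rises with inhibition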). The conditions noted are these: recombinant PfCDPK1, Kinase-Glo ATP depletion luminescence.
Calcium-dependent protein kinase 1 (Plasmodium falciparum (isolate 3D7)), sequence (P62344 whole entry, looked up): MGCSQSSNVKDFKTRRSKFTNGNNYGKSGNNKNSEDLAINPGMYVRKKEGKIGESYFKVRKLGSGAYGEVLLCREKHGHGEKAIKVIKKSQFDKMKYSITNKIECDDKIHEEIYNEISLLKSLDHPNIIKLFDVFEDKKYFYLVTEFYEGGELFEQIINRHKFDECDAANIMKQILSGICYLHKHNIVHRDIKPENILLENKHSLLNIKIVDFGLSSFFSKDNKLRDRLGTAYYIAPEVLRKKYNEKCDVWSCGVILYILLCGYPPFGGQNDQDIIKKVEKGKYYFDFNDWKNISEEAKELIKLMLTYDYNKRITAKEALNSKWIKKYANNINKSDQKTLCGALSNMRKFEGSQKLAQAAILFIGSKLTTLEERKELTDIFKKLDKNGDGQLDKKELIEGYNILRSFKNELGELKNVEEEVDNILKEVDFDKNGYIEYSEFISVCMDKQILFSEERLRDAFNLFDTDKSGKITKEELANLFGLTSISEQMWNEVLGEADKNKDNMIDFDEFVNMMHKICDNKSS
As to `COc1ccc(CC(C)NCC(O)c2cccc(Cl)c2F)cc1` (stereo not given), the result was inactive.

As to `O=C(NC1CCC(CN2CCC(c3c[nH]c4ccccc34)CC2)CC1)c1cnn(-c2ccccc2)c1-c1ccccc1Cl` (stereo not given), the result was inactive.

`COc1ccc(OC)c([C@H](O)[C@@H](C)NCc2cc(Cl)ccc2O)c1`: the result was inactive.

Take `OC1(CNCc2ccccc2)CCN(CCc2c[nH]c3ccc(F)cc23)CC1`: the outcome was inactive.

As to `CNC(=O)c1ccc2[nH]cc(C3CCN(CC4CCC(NC(=O)/C=C/c5ccccc5Cl)CC4)CC3)c2c1` (stereo not given), the result was inactive.

For `CC(Cc1ccc(SC(C)C)cc1)NCC(O)c1cccc(Cl)c1` (stereo not given), the outcome was inactive.

As for `CS(=O)(=O)Nc1ccc2c(C3CCN(CC4CCN(C(=O)/C=C/c5ccc(Cl)c(Cl)c5)CC4)CC3)c[nH]c2c1`, the outcome was inactive.

On to `COC(=O)/C=C/c1ccc(C[C@@H](C)NC[C@H](O)c2cccc(C(F)(F)F)c2)cc1`, for which the result was inactive.

For the molecule `COCCNCc1cccc(-c2ccc(CN(C(=O)Nc3ccccc3)C3CCN(Cc4ccccc4)CC3)cc2)c1`, the result was inactive.

Regarding `Cc1ccc(C[C@@H](C)NC[C@H](O)c2cccc(C(F)(F)F)c2)cc1`, the outcome was inactive.

For the molecule `CC[C@H]1CN2CC[C@H]1C[C@H]2[C@H](O)c1cc(-c2cccc(C)c2)nc2ccc(OC)cc12`, the result was inactive.

As for `CC(C)NC(=O)Cn1cc(C2CCN(CC3CCN(C(=O)/C=C/c4ccc(Cl)c(Cl)c4)CC3)CC2)c2ccccc21`, the result was inactive.

As for `Cc1ccc(C)c(N2CCN(Cc3ccccc3O)CC2)c1`, the outcome was inactive.

As to `O=C(/C=C/c1ccc(Cl)c(Cl)c1)NCCCCCN1C2CCC1CC(c1c[nH]c3ccccc13)C2` (stereo not given), the result was inactive.

In the case of `CC(Cc1ccc(SC(C)(C)C)cc1)NCC(O)c1cccc(Cl)c1` (stereo not given), the outcome was inactive.

With `CC(C)CNCc1ccc(-c2cccc(CN(C(=O)Nc3ccccc3)C3CCN(Cc4ccccc4)CC3)c2)cc1`, the result was inactive.

Turning to `C=C[C@H]1CN2CC[C@@H]1C[C@H]2[C@H](O)c1cc(-c2ccc(F)cc2)nc2ccc(OC)cc12`, the result was inactive.

With `Cc1cccc(C(=O)Nc2ccnc(N(C)C3CCN(CC(C)C)CC3)c2)c1`, the outcome was inactive.

On to `Cc1ccccc1CNCC(O)c1cccc(C(F)(F)F)c1` (stereo not given), for which the outcome was inactive.

Turning to `CNCCN(C)C(=O)Oc1c(Cl)c(C)nc(C)c1-c1ccc(Oc2ccc(OC(F)(F)F)cc2)cc1`, the result was inactive.

With `O=C(/C=C/c1ccc(Cl)c(Cl)c1)NCCC1CCC(N2CCC(c3c[nH]c4ccc(O)cc34)CC2)CC1` (stereo not given), the result was inactive.

Consider `CN(c1cc(NC(=O)c2cccs2)ccn1)C1CCN(Cc2ccccc2)CC1`, for which the outcome was inactive.

Take `O=C(C=C1c2ccccc2-c2ccccc21)NC1CCC(CN2CCC(c3c[nH]c4ccccc34)CC2)CC1` (stereo not given): the result was inactive.

As for `CC(=O)N(Cc1ccccc1-c1cccc(CNCc2ccc3c(c2)OCO3)c1)C1CCN(Cc2ccccc2)CC1`, the outcome was inactive.

For the molecule `CC(Cc1ccc(OCCOc2ccccc2)cc1)NCC(O)c1cccc(C(F)(F)F)c1` (stereo not given), the outcome was inactive.

With `CC(=O)Nc1ccc2[nH]cc(C3CCN(CC4CCN(C(=O)/C=C/c5ccc(Cl)c(Cl)c5)CC4)CC3)c2c1`, the result was inactive.

With `CC(Cc1ccc(OCCCCOc2ccccc2)cc1)NCCCc1nc2ccccc2[nH]1` (stereo not given), the outcome was inactive.

Turning to `FC(F)(F)c1ccc(NC(=S)NC2CCC(CN3CCC(c4c[nH]c5ccccc45)CC3)CC2)cc1` (stereo not given), the outcome was inactive.

Consider `COc1cccc(O)c1CNCC(O)c1cccc(C(F)(F)F)c1` (stereo not given), for which the outcome was inactive.

For `COc1ccc(CCNCc2ccc3nc(N)c(C)cc3c2)cc1`, the result was inactive.

Turning to `Brc1cnc(NC2=NCCN2)c(Br)c1`, the outcome was inactive.

As for `COc1ccc(C(=O)[C@H]2C[C@@H]2CN2CC=C(c3c[nH]c4ccccc34)CC2)cc1`, the outcome was inactive.

Turning to `Oc1ccc(CN2CCN(CCOC(c3ccc(F)cc3)c3ccc(F)cc3)CC2)cc1Cl`, the result was inactive.

With `Oc1cc2c(cc1CN1CCN(Cc3ccccc3)CC1)CCC2`, the result was inactive.

For the molecule `CN(CC(=O)N1CCN(S(=O)(=O)c2cccc(Cl)c2)CC1CN1CCCC1)c1ccc(Cl)c(Cl)c1` (stereo not given), the outcome was inactive.

Turning to `O=C(/C=C/c1ccc(Cl)c(Cl)c1)N1CCC(CN2CCC(c3c[nH]c4cc(C(F)(F)F)ccc34)CC2)CC1`, the result was inactive.

Consider `COc1cc(C=CC(=O)N2CCC(CN3CCC(c4c[nH]c5ccccc45)CC3)CC2)ccc1O`, for which the outcome was inactive.

In the case of `COC(=O)c1ccc(CC(C)NCC(O)c2cccc(C(F)(F)F)c2)c(Cl)c1` (stereo not given), the result was inactive.

Take `Cn1cc(CN2CCC(CCOC(c3ccccc3)c3ccccc3)CC2)cn1`: the result was inactive.

As for `COc1cc(/C=C/C(=O)NC2CCC(CN3CCC(c4c[nH]c5ccccc45)CC3)CC2)ccc1O` (stereo not given), the result was inactive.

For a further assay, the target named is Plasmodium falciparum protein kinase 6 (PK6, PF3D7_1337100) (UniProt Q8IDW1). In words: PfPK6 kinase inhibitors, biochemical, TCAMS library (AID 1159586). The conditions noted are these: recombinant PfPK6, Kinase-Glo ATP depletion luminescence. A general note: In Kinase-Glo more light means more ATP remaining.
Plasmodium falciparum protein kinase 6 (PK6, PF3D7_1337100), sequence (Q8IDW1 1-305): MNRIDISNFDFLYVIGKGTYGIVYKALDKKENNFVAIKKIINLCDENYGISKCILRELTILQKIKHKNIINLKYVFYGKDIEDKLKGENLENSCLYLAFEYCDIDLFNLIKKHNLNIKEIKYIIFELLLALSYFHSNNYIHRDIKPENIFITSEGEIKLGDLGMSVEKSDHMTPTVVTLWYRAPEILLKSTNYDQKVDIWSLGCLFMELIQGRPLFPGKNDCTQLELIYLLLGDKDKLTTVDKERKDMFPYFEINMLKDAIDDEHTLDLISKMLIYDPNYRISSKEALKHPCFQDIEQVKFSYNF
As for `COc1ccc(CC(C)NCC(O)c2cccc(Cl)c2F)cc1` (stereo not given), the result was inactive.

With `O=C(NC1CCC(CN2CCC(c3c[nH]c4ccccc34)CC2)CC1)c1cnn(-c2ccccc2)c1-c1ccccc1Cl` (stereo not given), the outcome was inactive.

For `COc1ccc(OC)c([C@H](O)[C@@H](C)NCc2cc(Cl)ccc2O)c1`, the result was inactive.

Turning to `OC1(CNCc2ccccc2)CCN(CCc2c[nH]c3ccc(F)cc23)CC1`, the result was inactive.

Turning to `CNC(=O)c1ccc2[nH]cc(C3CCN(CC4CCC(NC(=O)/C=C/c5ccccc5Cl)CC4)CC3)c2c1` (stereo not given), the result was inactive.

`CC(Cc1ccc(SC(C)C)cc1)NCC(O)c1cccc(Cl)c1` (stereo not given): the outcome was inactive.

In the case of `CS(=O)(=O)Nc1ccc2c(C3CCN(CC4CCN(C(=O)/C=C/c5ccc(Cl)c(Cl)c5)CC4)CC3)c[nH]c2c1`, the result was inactive.

On to `COC(=O)/C=C/c1ccc(C[C@@H](C)NC[C@H](O)c2cccc(C(F)(F)F)c2)cc1`, for which the outcome was inactive.

Take `COCCNCc1cccc(-c2ccc(CN(C(=O)Nc3ccccc3)C3CCN(Cc4ccccc4)CC3)cc2)c1`: the outcome was inactive.

Consider `Cc1ccc(C[C@@H](C)NC[C@H](O)c2cccc(C(F)(F)F)c2)cc1`, for which the result was inactive.

With `CC[C@H]1CN2CC[C@H]1C[C@H]2[C@H](O)c1cc(-c2cccc(C)c2)nc2ccc(OC)cc12`, the outcome was inactive.

Take `CC(C)NC(=O)Cn1cc(C2CCN(CC3CCN(C(=O)/C=C/c4ccc(Cl)c(Cl)c4)CC3)CC2)c2ccccc21`: the result was inactive.

As for `Cc1ccc(C)c(N2CCN(Cc3ccccc3O)CC2)c1`, the outcome was inactive.

For the molecule `O=C(/C=C/c1ccc(Cl)c(Cl)c1)NCCCCCN1C2CCC1CC(c1c[nH]c3ccccc13)C2` (stereo not given), the result was inactive.

On to `CC(Cc1ccc(SC(C)(C)C)cc1)NCC(O)c1cccc(Cl)c1` (stereo not given), for which the result was inactive.

With `CC(C)CNCc1ccc(-c2cccc(CN(C(=O)Nc3ccccc3)C3CCN(Cc4ccccc4)CC3)c2)cc1`, the outcome was inactive.

In the case of `C=C[C@H]1CN2CC[C@@H]1C[C@H]2[C@H](O)c1cc(-c2ccc(F)cc2)nc2ccc(OC)cc12`, the outcome was inactive.

As to `Cc1cccc(C(=O)Nc2ccnc(N(C)C3CCN(CC(C)C)CC3)c2)c1`, the outcome was inactive.

On to `Cc1ccccc1CNCC(O)c1cccc(C(F)(F)F)c1` (stereo not given), for which the outcome was inactive.

On to `CNCCN(C)C(=O)Oc1c(Cl)c(C)nc(C)c1-c1ccc(Oc2ccc(OC(F)(F)F)cc2)cc1`, for which the result was inactive.

For the molecule `O=C(/C=C/c1ccc(Cl)c(Cl)c1)NCCC1CCC(N2CCC(c3c[nH]c4ccc(O)cc34)CC2)CC1` (stereo not given), the outcome was inactive.

As for `CN(c1cc(NC(=O)c2cccs2)ccn1)C1CCN(Cc2ccccc2)CC1`, the result was inactive.

Take `O=C(C=C1c2ccccc2-c2ccccc21)NC1CCC(CN2CCC(c3c[nH]c4ccccc34)CC2)CC1` (stereo not given): the outcome was inactive.

For `CC(=O)N(Cc1ccccc1-c1cccc(CNCc2ccc3c(c2)OCO3)c1)C1CCN(Cc2ccccc2)CC1`, the result was inactive.

Regarding `CC(Cc1ccc(OCCOc2ccccc2)cc1)NCC(O)c1cccc(C(F)(F)F)c1` (stereo not given), the result was inactive.

In the case of `CC(=O)Nc1ccc2[nH]cc(C3CCN(CC4CCN(C(=O)/C=C/c5ccc(Cl)c(Cl)c5)CC4)CC3)c2c1`, the outcome was inactive.

On to `CC(Cc1ccc(OCCCCOc2ccccc2)cc1)NCCCc1nc2ccccc2[nH]1` (stereo not given), for which the result was inactive.

Regarding `FC(F)(F)c1ccc(NC(=S)NC2CCC(CN3CCC(c4c[nH]c5ccccc45)CC3)CC2)cc1` (stereo not given), the result was inactive.

As for `COc1cccc(O)c1CNCC(O)c1cccc(C(F)(F)F)c1` (stereo not given), the result was inactive.

Regarding `COc1ccc(CCNCc2ccc3nc(N)c(C)cc3c2)cc1`, the outcome was inactive.

Turning to `Brc1cnc(NC2=NCCN2)c(Br)c1`, the outcome was inactive.

On to `COc1ccc(C(=O)[C@H]2C[C@@H]2CN2CC=C(c3c[nH]c4ccccc34)CC2)cc1`, for which the outcome was inactive.

Regarding `Oc1ccc(CN2CCN(CCOC(c3ccc(F)cc3)c3ccc(F)cc3)CC2)cc1Cl`, the result was inactive.

As to `Oc1cc2c(cc1CN1CCN(Cc3ccccc3)CC1)CCC2`, the result was inactive.

`CN(CC(=O)N1CCN(S(=O)(=O)c2cccc(Cl)c2)CC1CN1CCCC1)c1ccc(Cl)c(Cl)c1` (stereo not given): the result was inactive.

On to `O=C(/C=C/c1ccc(Cl)c(Cl)c1)N1CCC(CN2CCC(c3c[nH]c4cc(C(F)(F)F)ccc34)CC2)CC1`, for which the outcome was inactive.

Turning to `COc1cc(C=CC(=O)N2CCC(CN3CCC(c4c[nH]c5ccccc45)CC3)CC2)ccc1O`, the result was inactive.

Turning to `COC(=O)c1ccc(CC(C)NCC(O)c2cccc(C(F)(F)F)c2)c(Cl)c1` (stereo not given), the result was inactive.

As to `Cn1cc(CN2CCC(CCOC(c3ccccc3)c3ccccc3)CC2)cn1`, the result was inactive.

On to `COc1cc(/C=C/C(=O)NC2CCC(CN3CCC(c4c[nH]c5ccccc45)CC3)CC2)ccc1O` (stereo not given), for which the result was inactive.

For the origin of these results see PubChem BioAssay.
